Experimental data taken from ChEMBL document CHEMBL4296183, “CO-ADD screening of NIH NCI Natural Product Set III” (2020).

System: Escherichia coli
Assay: Antibacterial activity against Escherichia coli ATCC 25922 (CO-ADD:GN_001); MIC in CAMBH media using NBS plates, by Resazurin F(560/590)
Type: functional
Details: Concentration 20 uM, ASSAY_TEST Inhibition of Bacterial Growth, detection method Resazurin, Fluorescence (ex560/em590), MEDIA CAMHB, plate type 384well, CORNING #3640, time 18 hr

Structure (SMILES)	Inhibition [%]
CC(=O)O.COc1ccc2c(=O)oc3c(OC)cc(CCN(C)C)c4c(=O)oc1c2c34	6.5
COc1cc(C)c2c(c1C=O)Oc1c(c(C)c(O)c3c1C(O)OC3=O)OC2=O (stereo not drawn) [STICTIC ACID]	10.36
CC1(C)C(=O)N2c3ccccc3C3(CC(N4C(=O)c5ccccc5C4=O)C(=O)O3)C2N1C(=O)OCc1ccccc1 (stereo not drawn)	1.59
COc1c2occc2cc2ccc(=O)oc12 [METHOXSALEN]	2.12
C=C1C(=O)OC2CC(C)C3(O)CCC(=O)C3(C)CC12 (stereo not drawn)	9.08
COc1ccc2c(c1OC)C(=O)O[C@@H]2[C@H]1c2c(cc3c(c2OC)OCO3)CCN1C [NOSCAPINE]	1.19
CC(C)CC1NC(=O)C(C(C)C)NC(=O)CC(C)COC(=O)C(CC(C)C)N(C)C(=O)C(C(C)C)NC(=O)C(C(C)C)OC1=O (stereo not drawn)	6.85
COc1c2occc2c(OC)c2c(=O)cc(C)oc12 [KHELLIN]	5.11
CCCCCc1cc(O)cc2c1Oc1cc(O)cc(C(=O)CCCC)c1C(=O)O2	9.72
CC(=O)Oc1ccc2ccc(=O)oc2c1OC(C)=O	2.34
O=c1oc2c(O)c(O)cc3c(=O)oc4c(O)c(O)cc1c4c23 [ELLAGIC ACID]	7.74
COC(=O)[C@@H]1[C@H]2C[C@@H]3c4[nH]c5ccccc5c4CCN3C[C@@H]2CC[C@@H]1O	11.73
COc1cc([C@@H]2c3cc4c(cc3[C@@H](OC3OC5CO[C@@H](c6cccs6)OC5C(O)C3O)[C@H]3COC(=O)[C@H]23)OCO4)cc(OC)c1O (stereo partly drawn)	1.68
